We go through 11 molecules from the supplement of paper PMC8253809.

Where “and” joins values, the source holds several entries; their conditions need not be identical. Identical values can stand only once.

Experiment in all cases: growth inhibition (% activity, log2 RLU normalised to DMSO / staurosporine); higher = more growth inhibition
Common to all, as to settings: 33 µM

In experiment [1] the test system is DIPGX29 (H3.3 K27M diffuse intrinsic pontine glioma line). Put shortly: (§1)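 pHGG cell lines and H9-derived neural stem cells were grown on Geltrex-coated 384-well plates. Approved drugs were added by pin tool at a single final concentration of about 33 μM, in triplicate, for 7 days at 37 °C, 5% CO2. CellTiter-Glo luminescence was log2-transformed and normalised per plate to % activity between solvent and positive control wells. The growth-inhibition value is the median over replicates.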

For experiment [2], the system named is DIPGX37 (H3.3 K27M diffuse intrinsic pontine glioma line). A digest of the protocol: as §1
The test system of experiment [3] is DIPGX7 (H3.3 K27M diffuse intrinsic pontine glioma line). A digest of the protocol:
as §1

Experiment [4] relates to DIPGX9 (diffuse intrinsic pontine glioma line). Put shortly:
as §1

Experiment [5] concerns HGGX39 (paediatric high-grade glioma line). A digest of the protocol:
as §1

Experiment [6] has as its system HGGX6 (H3.3 G34R paediatric high-grade glioma line). Put shortly:
as §1

Experiment [7] deals with HNSC. A digest of the protocol: as §1
The subject of experiment [8] is SUDIPGIV (diffuse intrinsic pontine glioma line)
Put shortly:
as §1

Experiment [9] deals with SUDIPGVI (diffuse intrinsic pontine glioma line)
A digest of the protocol: as §1

Experiment [10] deals with SUDIPGXIII (diffuse intrinsic pontine glioma line)
Put shortly: as §1

For `NCC[C@H](O)C(=O)N[C@@H]1C[C@H](N)[C@@H](O[C@H]2O[C@H](CN)[C@@H](O)[C@H](O)[C@H]2O)[C@H](O)[C@H]1O[C@H]1O[C@H](CO)[C@@H](O)[C@H](N)[C@H]1O`, the growth inhibition in [1] is -1.74% and 1.77%; in experiment [2], -1.47% and 4.24%; in [3] it was -2.3% and 3.01%; in experiment [4], -2.19% and 1.75%; in experiment [5], -0.158% and 4.96%; in experiment [6], -2.78% and 2.92%. In addition, the growth inhibition was -1.9% and 2.1% in experiment [7]; -1.35% and 2.18% in experiment [8]; -1.89% and 2.2% in [9]; -0.125% and 0.203% in experiment [10].
With `O=C(Nc1ccccc1)OCC(CN1CCCCC1)OC(=O)Nc1ccccc1` (stereo not given), the growth inhibition in experiment [1] is -1.04%; in experiment [2], -3.49%; in experiment [3] it was -0.617%; in experiment [4], -1.45%; in experiment [5], -2.3%; in experiment [6], -1.35%. The growth inhibition in experiment [7] is 9.66%; in experiment [8], -3.64%; in [9] it was -7.72%; in [10] it was 1.16%.
For the molecule `Nc1nc(F)nc2c1ncn2[C@@H]1O[C@H](COP(=O)(O)O)[C@@H](O)[C@@H]1O`, the growth inhibition is 16.9% in experiment [1]; 1.7% in [2]; 11.8% in experiment [3]; 31.4% in [4]; 8.94% in experiment [5]; -0.81% in experiment [6]. Besides, the growth inhibition was 23.2% in [7], 9.24% in experiment [8], -2.06% in experiment [9] and 1.2% in experiment [10].
As for `CC(C)C(=O)Oc1ccc(CO)cc1[C@H](CCN(C(C)C)C(C)C)c1ccccc1`, the growth inhibition was 0.102% in experiment [1]; -1.82% in experiment [2]; 0.436% in [3]; 0.893% in [4]; 1.59% in experiment [5]; -1.41% in [6]. For the same molecule, the growth inhibition in [7] is 0.95%; in [8], -0.518%; in experiment [9], 1.55%; in experiment [10], 0.403%.
Take `CC(C)c1c(C(=O)Nc2ccccc2)c(-c2ccccc2)c(-c2ccc(F)cc2)n1CC[C@@H](O)C[C@@H](O)CC(=O)O`: the growth inhibition in experiment [1] is 16.8%; in experiment [2] it was -10%; in experiment [3] it was 21.8%; in experiment [4], 7.54%; in [5] it was 42.1%; in experiment [6], 23%. Also, the growth inhibition in experiment [7] was 65.6%; in [8] it was 32.1%; in experiment [9], -0.629%; in [10], 39.2%.
For `N#CC(c1ccc(Cl)cc1)c1c(Cl)cc(-n2ncc(=O)[nH]c2=O)cc1Cl` (stereo not given), the growth inhibition in [1] was -3.67%; in experiment [2] it was -2.44%; in experiment [3], -2.85%; in experiment [4] it was -2.54%; in experiment [5], -2.75%; in [6], -3.94%. Further, the growth inhibition in experiment [7] was -1.15%; in [8] it was -2.27%; in experiment [9], -3.68%; in experiment [10], 0.254%.
On to `COC(=O)C1=C(C)NC(C)=C(C(=O)OC)C1c1ccccc1[N+](=O)[O-]`, for which the growth inhibition in experiment [1] is -2.53%; in experiment [2], -2.53%; in experiment [3], 0.0754%; in experiment [4] it was 3.5%; in experiment [5], -0.258%; in [6], -0.288%. For the same molecule, the growth inhibition was 8.49% in experiment [7], -2.66% in [8], -7.47% in [9] and -0.486% in experiment [10].
On to `Cc1ccc(NC(=O)c2ccc(CN3CCN(C)CC3)cc2)cc1Nc1nccc(-c2cccnc2)n1`, for which the growth inhibition in [1] is 4.56% and 0.376%; in [2] it was 3.89% and 0.0929%; in [3], 5.28% and 3.03%; in [4], 2.43% and -0.42%; in experiment [5], 8.41% and 4.83%; in [6], 5.52% and -1.5%. Besides, the growth inhibition in experiment [7] is 3.25% and -0.323%; in experiment [8], 4.42% and 1.82%; in [9], 4.93% and -0.526%; in [10], -15.8% and 0.752%.
In the case of `COc1c2ccoc2cc2oc(=O)ccc12`, the growth inhibition in experiment [1] was 0.175%; in [2], -0.379%; in experiment [3], 0.232%; in [4] it was 1.51%; in [5], 1.71%; in [6], 2.12%. Further, the growth inhibition was -1.02% in experiment [7], 0.44% in [8], 0.394% in experiment [9] and -0.028% in [10].
`COC(=O)C1=C(C)NC(C)=C(C(=O)OCC(C)C)C1c1ccccc1[N+](=O)[O-]` (stereo not given): the growth inhibition was determined as 1.94% in experiment [1]; 1.14% in [2]; 0.789% in experiment [3]; 2.65% in experiment [4]; 5% in experiment [5]; 3.46% in experiment [6]. Besides, the growth inhibition was determined as 5.72% in [7], 0.591% in experiment [8], 3.16% in experiment [9] and 2.06% in [10].
With `C1N2CN3CN1CN(C2)C3`, the growth inhibition in experiment [1] stood at 1.11%; in experiment [2], 3.51%; in [3] it was 1.18%; in experiment [4] it was 2.53%; in [5] it was 3.89%; in experiment [6], 2.47%. Further, the growth inhibition in experiment [7] was 0.987%; in [8] it was 1.56%; in experiment [9], 1.89%; in experiment [10] it was -0.234%.
